Reference: PubChem BioAssay (NCI)
The panel holds about 79,000 compounds, 15% with a hit somewhere; the sample as a whole holds those more often. Calls of active or inactive are those of the source. Cut-off read from the data, not from the text of the source: active = growth inhibition above about 70%; inactive = the rest.

Legend:
[1] = NCI Yeast Anticancer Drug Screen. Data for the rad50 strain (AID 155);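 note: 0% = growth of vehicle-only cultures of the same strain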; conditions: S. cerevisiae rad50 strain growth inhibition; at 50.0 µM; stronger effect = higher value
How it was run: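 Cells are treated with compound, grown, and their growth is then scored against vehicle-only cultures of the same repair-deficient yeast strain.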

[2] = NCI Yeast Anticancer Drug Screen. Data for the mec2-1 strain (AID 157); conditions: S. cerevisiae mec2-1 strain, at 50.0 µM, stronger effect = higher value
How it was run: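 Strain: mec2-1 (DNA repair/cell cycle alteration). Compound exposure, then growth measured; inhibition expressed relative to vehicle.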

[3] = NCI Yeast Anticancer Drug Screen. Data for the sgs1 mgt1 strain (AID 161);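 note: 0% = growth of cultures given vehicle only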; conditions: S. cerevisiae sgs1 mgt1 strain, at 50.0 µM, stronger effect = higher value
How it was run: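 Test agents were incubated with a DNA-repair-mutant yeast strain. Growth was then read and compared against vehicle-treated controls.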

[4] = NCI Yeast Anticancer Drug Screen. Data for the cln2 rad14 strain (AID 165);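 note: 0% = growth equal to vehicle treated cultures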; conditions: S. cerevisiae cln2 rad14 strain, at 50.0 µM, stronger effect = higher value
How it was run: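 Compounds are applied to the cln2 rad14 yeast strain, and growth is then compared with that of vehicle-treated cultures to give inhibition.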

[5] = NCI Yeast Anticancer Drug Screen. Data for the bub3 strain (AID 167); conditions: S. cerevisiae bub3 mutant strain, at 50.0 µM, stronger effect = higher value
How it was run: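 Part of a panel of yeast mutants defective in DNA damage repair or cell cycle regulation. Each strain is grown with compound, and inhibition is calculated relative to solvent-treated cultures.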

[6] = NCI Yeast Anticancer Drug Screen. Data for the mlh1 rad18 strain (AID 175); conditions: S. cerevisiae mlh1 rad18 strain growth inhibition; at 50.0 µM; stronger effect = higher value
How it was run: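 Read-out is yeast growth inhibition, calculated against vehicle-only controls. The compound was applied to a strain engineered with DNA damage repair alterations.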

Measured: growth inhibition

CCC(=O)Nc1cc(C)ccc1Cl
inactive: [1] -3.95% | [2] -7.9% | [3] 3.2% | [4] -52.9% | [5] 5.9%

Cn1c(=O)c2c(nc(Cl)n2Cc2ccccc2)n(C)c1=O
inactive: [1] -39.8% | [2] 5.1% | [3] -14.6% | [4] 23.6% | [5] 0.8%

NOCc1cc(Cl)sc1Cl
inactive: [1] 24.9% | [2] -2.9% | [3] 6.1% | [4] 60% | [5] -23.9%

Cc1ccc(S(=O)(=O)c2ccccc2C)s1
inactive: [1] -9% | [2] -32.5% | [3] -16.4% | [4] 11.5% | [5] -14.6%

O=C(O)c1scc2c1CCCC2
inactive: [1] -1.65% | [2] -21.7% | [3] -7.5% | [4] -67% | [5] -22.3%

C[C@]12C(=O)OC[C@H](c3ccccc3)N1C(=O)N(Cc1ccccc1)[C@@H]2CO
inactive: [1] -27.8% | [2] -26.1% | [3] -17.6% | [4] 1.6% | [5] 17.1%

CN(C)C(=O)C1(C)CC2CCC1C2 (stereo not given)
inactive: [1] -2.25% | [2] -15.3% | [3] -8.65% | [4] 13.9% | [5] 2.8%

C=C1CC(C)(C)CN(Cc2ccc([N+](=O)[O-])cc2)C(C(=O)OC)=C1C(=O)OC
inactive: [1] 20.4% | [2] -2.55% | [3] 24.4% | [4] 16.8% | [5] -13.8%

CCCCCCCCCc1cc[n+](C2=C([O-])C3=C(C(=O)C2=O)C2c4ccccc4C3c3ccccc32)cc1
inactive: [1] 43.8% | [2] 50.6% | [4] 46% | [5] 53.9%
active: [3] 80.5%

ClC(=Nc1cccc(Cl)c1)C(Cl)=Nc1cccc(Cl)c1
inactive: [1] -6.5% | [2] -1.7% | [3] -2.05% | [4] 12.6% | [5] 6.45%

Cc1ccc(S(=O)(=O)N2CC(CCl)N(S(=O)(=O)c3ccc(C)cc3)CC2CCl)cc1 (stereo not given)
inactive: [1] 28.5% | [2] 7.45% | [3] 20.6% | [4] 10.4% | [5] 4.35%

CC1=CC(=C2C=CC(=O)C=C2)C=C(C)N1C
inactive: [1] 5.6% | [2] -5.55% | [3] -8.05% | [4] -4.5% | [5] 2.4%

NC(=O)C1C2CC3C(C2O)C31C(N)=O (stereo not given)
inactive: [1] -13.1% | [2] -4% | [3] -14% | [4] -30.1% | [5] -12.9%

CC1CS(=O)(=O)O1 (stereo not given)
inactive: [1] -4.45% | [2] -6.75% | [3] -18.6% | [4] 9.5% | [5] 10.3%

COc1ccc2c3c([nH]c2c1)CCN(Cc1ccccc1)C3
inactive: [1] -31.1% | [2] -21.6% | [3] 13.8% | [4] 19.6% | [5] 15.2%

C=C(C)CN(Cc1ccccc1)C1CCCCCCC1
inactive: [1] -7.55% | [2] -11.3% | [3] -14.8% | [4] -5.75% | [5] 1.35%

CCOC(=O)N(C)Cc1ccc(Cl)cc1
inactive: [1] 5.75% | [2] -1.1% | [3] 1.25% | [4] -26.2% | [5] -11.8%

COc1ccc(S(=O)(=O)N2OC2c2ccccc2)cc1 (stereo not given)
inactive: [1] -22.2% | [2] 2.65% | [3] 14.7% | [4] 10% | [5] 1.65%

O=C1Nc2ncnc(Cl)c2Cc2ccccc21
inactive: [1] -2.6% | [2] -6.9% | [3] -0.75% | [4] -12.9% | [5] -6.15%

N#CC(c1ccccc1)N(CCc1ccccc1)C(=O)c1ccc(C(=O)N(CCc2ccccc2)C(C#N)c2ccccc2)cc1 (stereo not given)
inactive: [1] 15.2% | [2] 26.9% | [3] 7.8% | [4] 13.8% | [5] 6.6%

CC12CCCCC1=C(F)C(F)(F)S2 (stereo not given)
inactive: [1] 0.15% | [2] -17.4% | [3] 7.45% | [4] 24.6% | [5] -2.45%

O=C1OCCc2c1[nH]c1ccccc21
inactive: [1] 12.9% | [2] 10.7% | [3] 5.65% | [4] 22.9% | [5] 13.5%

C/C=C/C=N/N(C(=O)c1cc([N+](=O)[O-])cc([N+](=O)[O-])c1)C1=NC(c2ccccc2)C(c2ccccc2)=NN1 (stereo not given)
inactive: [1] 41.9% | [2] 24.4% | [3] 13% | [4] 41.1% | [5] 15.3%

C=C(Nc1ccc([N+](=O)[O-])cc1[N+](=O)[O-])c1c/c(=N\NC(N)=S)c2ccccc2o1
inactive: [1] 25.1% | [2] -16% | [3] -3.85% | [4] 15.6% | [5] 16.4%

O=C(CC(O)(C(F)(F)F)C(F)(F)F)c1cccc(S(=O)(=O)N2CCOCC2)c1
inactive: [1] 7.05% | [2] 5.9% | [3] 8.5% | [4] 8.05% | [5] 0.6%

CC(C/C=C(/C=O)C(C)CC(C)(C)C)CC(C)(C)C (stereo not given)
inactive: [1] 43.9% | [2] 20.2% | [3] 36.3% | [4] -24.1% | [5] 4.85%

C=C1C(=O)O[C@H]2[C@@H](O)[C@H](C)CCC[C@]3(C)O[C@H]3CC[C@@]3(C)O[C@@H]3C[C@@H]12
inactive: [1] 19.4% | [2] 37.2% | [4] 41.8%
active: [3] 70.5%

C=CC(=O)OCC(C)(C)[N+](=O)[O-]
inactive: [1] 18.4% | [2] 15.7% | [3] 12.8% | [4] 2.35% | [5] -3.65%

CC(=O)c1cccc(NCn2nnc3ccccc32)c1
inactive: [1] -47.5% | [2] -8.65% | [3] -62.3% | [4] -4.25% | [5] -45.4%

CCCc1[nH]nc(CCC(=O)N(Cc2ccccc2)Cc2ccccc2)c1CC
inactive: [1] -6.65% | [2] -26.4% | [3] 11.6% | [4] 2.3% | [5] -7.9%

C=Cc1c2[n-]c(c1C)/C=c1\[n-]/c(c(C)c1C=C)=C\c1[n-]c(c(CCC(=O)O)c1C)/C=c1\[n-]/c(c(C)c1CCC(=O)O)=C\2.[Co]
inactive: [1] 14.8% | [2] 54.9% | [3] 53.6% | [4] -2.05% | [5] 19.2%

O=S(=O)(CCN1CCCCC1)c1ccc(F)cc1
inactive: [1] 21.4% | [2] -12.5% | [3] 3.05% | [4] -10.8% | [5] 2.4%

O=c1c2c([nH]c3c1ccc1[nH]c4c(c(=O)c13)CCCC4)CCCC2
inactive: [1] -18.9% | [2] -0.75% | [3] -12.6% | [4] -13.6% | [5] -8.5%

CC(=O)Nc1ccc(/C=N\N=C\c2ccc(NC(C)=O)cc2)cc1
inactive: [1] 1.95% | [2] 13.7% | [3] 28.4% | [4] -4.6% | [5] 29.9%

Cc1ccc(NC(=O)/C(CC(=O)c2c[n+](=O)c3ccccc3n2O)=N\NC(=O)C[n+]2ccccc2)cc1
inactive: [1] 14.1% | [2] -1.25% | [3] -1.75% | [4] 24.8% | [5] 20.3%

CCCc1c(C(=O)OCC)[nH]c(-c2ccc(-c3[nH]c(C(=O)OCC)c(CCC)c3C(=O)OCC)s2)c1C(=O)OCC
inactive: [1] -11.8% | [2] -11.3% | [3] -21.6% | [4] 3% | [5] -12.6%

Cc1ccc(Nc2nc(C)c(C(=O)C/C(=N/NC(N)=S)C(=O)Nc3cc(Cl)cc(Cl)c3)s2)cc1
inactive: [1] -13.3% | [2] -13.1% | [3] 15.6% | [4] 22.1% | [5] -13.4%

COc1cc(/C=C/c2ccc([N+](=O)[O-])cc2[N+](=O)[O-])ccc1O
inactive: [1] 24.3% | [2] 8.5% | [3] 28.6% | [4] 19.1% | [5] 9.25%

CCCCCCCC(=O)NCCCC(C)Nc1cc(OC)cc2cccnc12 (stereo not given)
inactive: [1] 39.7% | [2] 47% | [3] 19.4% | [4] 14.9% | [5] 22%

CC(=O)CCC1(C)CCCC(C)(C)CC1=O (stereo not given)
inactive: [1] -1.3% | [2] 5.15% | [3] 3.75% | [4] -9.55% | [5] -28% | [6] -12.2%

CCOC(=O)C(c1ccccc1)C(C)c1ccccc1 (stereo not given)
inactive: [1] -7.5% | [2] -0.4% | [3] 1.85% | [4] 1.9% | [5] -11.3% | [6] -12.2%

O=C1Cc2ccccc2C(O)=C1c1cnccn1
inactive: [1] 6.3% | [2] 11.2% | [3] 19.6% | [4] -1.6% | [5] 0.25% | [6] 5.95%

Cc1nc2ccccc2nc1C
inactive: [1] -15.2% | [2] -1.8% | [3] -8.85% | [4] 1.2% | [5] -2.35%

O=C(c1ccccc1)C1C(c2ccccc2)SC(c2ccccc2)CC1(O)c1ccccc1 (stereo not given)
inactive: [1] 24.1% | [2] 1.8% | [3] 11.5% | [4] 16.9% | [5] -3.45% | [6] 13.3%

O=c1ccsc(=S)[nH]1
inactive: [1] -1% | [2] -2.1% | [3] -8.35% | [4] 0.25% | [5] 9.05% | [6] -3.9%

COC(=O)C(C)c1cccc2ccc3ccccc3c12 (stereo not given)
inactive: [1] 16.3% | [2] -11.7% | [3] 16.2% | [4] 9.55% | [5] 15.2% | [6] 23.4%
